CF NFkB block = cystic fibrosis NF-kB activation inhibition | KKLEB NF-kB-GFP reporter, PAF-induced, GFP fluorescence overnight | inhibition, % at 5 µM | hit rate 0.86% among 360,000 | AID 588850;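 active means at least 50% inhibition at 5 µM, scaled per plate between neutral and stimulator controls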;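 further: PAF is a Pseudomonas aeruginosa culture filtrate used as stimulus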
PAX8 reporter = lowers PAX8-driven luciferase in RMG-I cells. RMG-I TPO-luciferase reporter, SteadyGlo, 24 h. inhibition, % at 12.6 µM. hit rate 1.2% among 360,000;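 active means mean replicate inhibition at least 60% with every replicate also reaching 60%; inconclusive means only one of the two criteria is met; inactive means mean below 60% and not all replicates reaching 60%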;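 further: luciferase light reporting Pax8 driven TPO promoter activity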
Shn3 inh set2 = Schnurri-3 reporter inhibition in Clone20 osteoblasts | Clone20 osteoblast Shn3 3'UTR firefly luciferase, 24 h | AID 588674 | hit rate 0.52% among 360,000 | inhibition, % at 12.5 µM;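 active means mean inhibition of at least 75% with every replicate also reaching 75%; inconclusive means mean inhibition at least 75% but some replicate below; inactive means mean inhibition below 75%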
EWS-Fli inh = inhibitors of EWS/Fli oncoprotein transcriptional activity; A673 NR0B1-luciferase reporter, viability-normalised; inhibition, % at 12.6 µM; hit rate 0.67% among 350,000;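 active means mean inhibition of at least 50% after viability correction, with every replicate also passing that limit; inconclusive means mean reaches 50% but only one of two replicates passes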;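 further: firefly luciferase signal divided by Alamar Blue viability fluorescence both relative to DMSO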
LGR2 antag = blocks bursicon-induced cAMP signaling via Drosophila LGR2. HEK293 LGR2, CRE-luciferase, bursicon-stimulated, 4 h. inhibition, % at 9.99 µM. hit rate 0.35% among 380,000. AID 720647;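 active means drop in luminescence signal, shown as inhibition above about 50% in the replicate tests, limit read from the data, passing the limit was not always enough; inconclusive means probably only some replicates passing the limit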;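 further: agonist challenge used bursicon conditioned medium at about half maximal strength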
KKLEB tox = CF airway cell cytotoxicity counter-screen; hit rate 0.36% among 360,000; KKLEB CF airway cells viability, ATPlite luminescence, overnight; hits give low values; cells stimulated with P. aeruginosa culture filtrate; activity change (cytotoxicity), % at 5 µM;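 active means corrected activity change at or below -50% at 5 µM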
Of the large screens only hits and unclear results are named; the others gave an inactive call. Sampled rows, rich in hits. Any-hit rate of the full collection: about 2%.

CCOc1cc2c(c3c1C(c1ccccc1)N(S(=O)(=O)c1ccc(C)cc1)C3)C(=O)C=CC2=O (stereo unspecified)	CF NFkB block 55.7, Shn3 inh set2 98.7, EWS-Fli inh 62.3, KKLEB tox -67.4 (no result: LGR2 antag)
O=C(NC1(Cc2ccccc2)CCN(Cc2ccc(-c3ccccc3)cc2)C1=O)c1ccccc1 (stereo unspecified)	LGR2 antag 55.5
CC(C)NC(=O)N(C)C[C@@H]1Oc2ccc(NC(=O)Nc3ccc4c(c3)OCO4)cc2C(=O)N([C@H](C)CO)C[C@H]1C	none (no result: CF NFkB block, PAX8 reporter, Shn3 inh set2, KKLEB tox)
CC(C)NC(=O)N(C)C[C@@H]1OCCCC[C@@H](C)Oc2ccc(NC(=O)c3ccccc3)cc2C(=O)N([C@H](C)CO)C[C@H]1C	none (no result: CF NFkB block, Shn3 inh set2, EWS-Fli inh, KKLEB tox)
CO[C@H]1CN(C)C(=O)c2ccc(NC(=O)CC(F)(F)F)cc2OC[C@@H](C)N(C(=O)C2CC2)C[C@@H]1C	none (no result: CF NFkB block, Shn3 inh set2, KKLEB tox)
C[C@H](CO)N1C[C@H](C)[C@@H](CN(C)Cc2ccc(Cl)c(Cl)c2)OCCCC[C@H](C)Oc2ccc(NC(=O)C3CCCCC3)cc2C1=O	none (no result: CF NFkB block, PAX8 reporter, Shn3 inh set2, KKLEB tox)
CCNC(=O)C[C@@H]1C=C[C@H](NC(=O)C2CCOCC2)[C@H](CO)O1	none (no result: CF NFkB block, Shn3 inh set2, KKLEB tox)
CCCNC(=O)c1nnsc1S(=O)c1ccc(Cl)cc1 (stereo unspecified)	CF NFkB block 84.0, PAX8 reporter 79.2, Shn3 inh set2 96.0, LGR2 antag 102.8
COc1ccccc1-c1ccc2c(c1)[C@H]1[C@H](CCN1C(=O)C1CC1)[C@@H](CO)N2	none (no result: CF NFkB block, Shn3 inh set2, KKLEB tox)
Cn1cnc(S(=O)(=O)N2CCCCN3[C@@H](CO)[C@H](c4ccc(C#CC5CC5)cc4)[C@@H]3C2)c1	none (no result: CF NFkB block, Shn3 inh set2, LGR2 antag, KKLEB tox)
COc1ccc(NC(=O)Nc2ccc3c(c2)CC(=O)N([C@@H](C)CO)C[C@H](C)[C@H](CN(C)Cc2ccc(C(=O)O)cc2)O3)cc1	none (no result: CF NFkB block, PAX8 reporter, Shn3 inh set2, KKLEB tox)
C[C@@H]1CN([C@H](C)CO)C(=O)c2cc(C#CC3CCCCC3)cnc2O[C@H]1CN(C)C	none (no result: CF NFkB block, PAX8 reporter, Shn3 inh set2, KKLEB tox)
COc1ccccc1S(=O)(=O)N1CC[C@@H]2[C@H]1c1cc(-c3ccccc3)ccc1N(C)[C@H]2CO	none (no result: CF NFkB block, Shn3 inh set2, KKLEB tox)
Cc1nc(C)c(C(=O)N/N=C/c2cc(Br)ccc2O)s1	PAX8 reporter 67 (no result: Shn3 inh set2)
Oc1c(Cl)cc(CN2CCOCC2)c2cccnc12	PAX8 reporter 103, Shn3 inh set2 90
CCOC(=O)c1ccc(NC2=CC(=O)C(=O)c3ccccc32)cc1	CF NFkB block 89, KKLEB tox -72 (no result: PAX8 reporter, EWS-Fli inh, LGR2 antag)
C(=NN1CCCCCC1)c1ccc2ccccc2n1	Shn3 inh set2 86.3, EWS-Fli inh 88.4, LGR2 antag 97.6, KKLEB tox -84.1 (no result: PAX8 reporter)
COC(=O)N1C(=O)[C@](c2ccccc2)(C2CCCC2)N1C(=O)OC	none
C[C@H]1CN([C@@H](C)CO)C(=O)c2cc(NC(=O)C3CC3)ccc2O[C@@H]1CN(C)S(=O)(=O)c1ccc(F)cc1	none (no result: CF NFkB block, Shn3 inh set2, KKLEB tox)
C/C=C/c1ccc2c(c1)O[C@H](CN(C)C(=O)c1ccccn1)[C@@H](C)CN([C@H](C)CO)S2(=O)=O	none (no result: CF NFkB block, PAX8 reporter, Shn3 inh set2, KKLEB tox)
Cc1ccc(/C=C2\SC(=S)N(CCCC(=O)Nc3ccccc3C(=O)O)C2=O)cc1	none
c1cc(-c2cc3cc(N4CCOCC4)ccc3o2)cs1	KKLEB tox -70
CCC1=Nc2cc(C(=O)NCc3cccnc3)ccc2Sc2ccc(C)cc21	EWS-Fli inh 65
N#Cc1ccc(-c2ccc([C@H]3[C@H]4CNCC(=O)N4[C@H]3CO)cc2)cc1	none (no result: CF NFkB block, Shn3 inh set2, KKLEB tox)
Cc1ccc(O)c(-c2cc(C(=O)Nc3ccc(S(=O)(=O)N4CC(C)OC(C)C4)cc3)[nH]n2)c1 (stereo unspecified)	none (no result: EWS-Fli inh, LGR2 antag)
O=C(Nc1ccc(N2CCOCC2)cc1N1CCOCC1)c1ccc([N+](=O)[O-])cc1	none (no result: PAX8 reporter, EWS-Fli inh, LGR2 antag)
Cc1cc(N)n(-c2ccc(C(=O)O)cc2)n1	none
C=C1C(=O)OC2C1CCC(C)=C1C(=O)C3OC3(C)C12 (stereo unspecified)	CF NFkB block 86, Shn3 inh set2 98, LGR2 antag 99, KKLEB tox -85 (no result: PAX8 reporter)
C[C@@H]1CCCCO[C@@H](CN(C)C(=O)c2ccccc2)[C@H](C)CN([C@@H](C)CO)C(=O)c2cc(NC(=O)Nc3ccc(C(F)(F)F)cc3)ccc2O1	none (no result: CF NFkB block, Shn3 inh set2, KKLEB tox)
O=S(=O)(c1ccc(Cl)cc1)N1CCN(Cc2ccc(O)c3ncccc23)CC1	Shn3 inh set2 88
CC1=CC(C)(C)N(C(=O)CNC2CCCCC2)c2cc(C)ccc21	none
O=C(CC(F)(F)F)N1C[C@@H]2[C@H](c3ccccc31)[C@H](CO)N2CC1CCOCC1	none (no result: CF NFkB block, Shn3 inh set2, KKLEB tox)
CN(CC(=O)Nc1ccccc1Cl)C(=O)c1cccc(S(=O)(=O)N2CCN(c3ccc(F)cc3)CC2)c1	Shn3 inh set2 88 (no result: EWS-Fli inh)
COc1cc(NC(=O)C2=C(N3CCOCC3)/C(=C\c3ccc(Br)cc3)CC2)cc(OC)c1OC	none (no result: EWS-Fli inh)
CN1c2ccccc2N(C)C1(C)c1ccccc1	PAX8 reporter 91.6
CN(CC(=O)Nc1ccccc1Cl)C(=O)c1cccc(S(=O)(=O)N2CCN(c3ccccc3)CC2)c1	Shn3 inh set2 87
O=C(/C=C/Nc1ccccc1F)c1cccs1	LGR2 antag 80 (no result: EWS-Fli inh)
Cc1ccc(S(=O)(=O)/N=C2/C=C(C3C(=O)CC(C)(C)CC3=O)C(=O)c3ccccc32)cc1	none (no result: EWS-Fli inh, LGR2 antag)
CCc1cc2c(COC(=O)c3cc(S(=O)(=O)N4CCOCC4)ccc3F)cc(=O)oc2cc1O	LGR2 antag 59.3
C[C@@H]1CCCCO[C@@H](CN(C)Cc2ccccc2)[C@H](C)CN([C@H](C)CO)C(=O)c2cc(NC(=O)C3CCCCC3)ccc2O1	none (no result: CF NFkB block, Shn3 inh set2, KKLEB tox)
COc1ccc(CN2CCC(N(CCc3ccccc3)Cc3ccccc3)CC2)c(OC)c1	Shn3 inh set2 89
Cc1cc(O)c(-c2cc(C(=O)Nc3ccc(S(=O)(=O)N4CCOCC4)cc3)[nH]n2)cc1C	PAX8 reporter 72.7 (no result: EWS-Fli inh, LGR2 antag)
C[C@H]1CCCCO[C@@H](CN(C)S(=O)(=O)c2ccc(Cl)cc2)[C@@H](C)CN([C@@H](C)CO)C(=O)c2cc(NS(=O)(=O)c3ccc(Cl)cc3)ccc2O1	none (no result: CF NFkB block, Shn3 inh set2, KKLEB tox)
CCCN1C[C@H](C)[C@H](OC)CN(C)C(=O)c2cc(NC(=O)c3cnccn3)ccc2OC[C@H]1C	none (no result: CF NFkB block, PAX8 reporter, Shn3 inh set2, KKLEB tox)
CCCCCC(=O)N1C[C@H](n2cc(-c3ccc(F)cc3)nn2)[C@@H](O)C[C@@H]1c1ccc(Cl)cc1	PAX8 reporter 82
CCOc1ccc(C(CN2CCOCC2)C(C)=O)cc1OC (stereo unspecified)	PAX8 reporter 102
COc1cccc(NC(=O)N[C@H]2CC[C@H](CC(=O)Nc3ccccc3)O[C@H]2CO)c1	none (no result: CF NFkB block, Shn3 inh set2, KKLEB tox)
COc1cccc(NC(=O)N2CC(=O)N3[C@H](CO)[C@H](c4ccc(C#CCC5CCCC5)cc4)[C@@H]3C2)c1	none (no result: CF NFkB block, Shn3 inh set2, KKLEB tox)
CCCN(C)C[C@@H]1Oc2cc(C#Cc3cccc(F)c3)ccc2S(=O)(=O)N([C@@H](C)CO)C[C@H]1C	none (no result: CF NFkB block, PAX8 reporter, Shn3 inh set2, KKLEB tox)

Screening data as filed in PubChem.
